Data on 36 targets can be found in the supplement of paper PMC10849652.

The full data set covers some 7,900 targets. This sample favours those with a hit. About 0.6% of all pairs of compound and target were hits. Unmarked numbers belong to inactive results.

Chain of UniProt O43156 (O43156 whole entry, looked up): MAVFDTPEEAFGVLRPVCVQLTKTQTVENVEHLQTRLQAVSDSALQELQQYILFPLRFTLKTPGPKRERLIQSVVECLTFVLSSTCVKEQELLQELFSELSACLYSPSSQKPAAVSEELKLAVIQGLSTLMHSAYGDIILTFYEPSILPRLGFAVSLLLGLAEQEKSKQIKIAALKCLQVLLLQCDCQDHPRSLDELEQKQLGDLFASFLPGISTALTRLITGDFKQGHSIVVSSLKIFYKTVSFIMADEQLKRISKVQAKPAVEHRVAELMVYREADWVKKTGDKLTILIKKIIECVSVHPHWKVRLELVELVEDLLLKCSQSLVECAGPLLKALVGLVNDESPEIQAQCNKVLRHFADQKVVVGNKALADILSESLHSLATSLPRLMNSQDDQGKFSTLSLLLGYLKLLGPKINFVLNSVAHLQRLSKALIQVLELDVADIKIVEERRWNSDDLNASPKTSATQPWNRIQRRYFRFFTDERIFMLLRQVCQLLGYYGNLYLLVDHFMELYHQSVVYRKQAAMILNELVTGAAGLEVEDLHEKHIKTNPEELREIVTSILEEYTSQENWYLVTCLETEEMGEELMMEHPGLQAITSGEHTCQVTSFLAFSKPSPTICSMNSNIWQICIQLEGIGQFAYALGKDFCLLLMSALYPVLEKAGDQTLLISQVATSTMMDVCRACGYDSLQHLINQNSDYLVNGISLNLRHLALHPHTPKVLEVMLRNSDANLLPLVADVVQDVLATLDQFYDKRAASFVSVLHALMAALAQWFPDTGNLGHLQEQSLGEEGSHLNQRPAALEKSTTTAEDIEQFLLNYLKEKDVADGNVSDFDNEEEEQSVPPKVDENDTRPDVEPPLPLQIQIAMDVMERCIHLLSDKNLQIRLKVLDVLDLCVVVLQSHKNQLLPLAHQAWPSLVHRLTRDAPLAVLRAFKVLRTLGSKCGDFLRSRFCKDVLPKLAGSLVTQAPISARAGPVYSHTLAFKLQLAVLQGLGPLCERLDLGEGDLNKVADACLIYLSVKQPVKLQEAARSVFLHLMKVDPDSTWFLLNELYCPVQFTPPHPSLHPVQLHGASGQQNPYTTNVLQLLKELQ
Chain of UniProt Q9Y2I8 (Q9Y2I8 whole entry, looked up): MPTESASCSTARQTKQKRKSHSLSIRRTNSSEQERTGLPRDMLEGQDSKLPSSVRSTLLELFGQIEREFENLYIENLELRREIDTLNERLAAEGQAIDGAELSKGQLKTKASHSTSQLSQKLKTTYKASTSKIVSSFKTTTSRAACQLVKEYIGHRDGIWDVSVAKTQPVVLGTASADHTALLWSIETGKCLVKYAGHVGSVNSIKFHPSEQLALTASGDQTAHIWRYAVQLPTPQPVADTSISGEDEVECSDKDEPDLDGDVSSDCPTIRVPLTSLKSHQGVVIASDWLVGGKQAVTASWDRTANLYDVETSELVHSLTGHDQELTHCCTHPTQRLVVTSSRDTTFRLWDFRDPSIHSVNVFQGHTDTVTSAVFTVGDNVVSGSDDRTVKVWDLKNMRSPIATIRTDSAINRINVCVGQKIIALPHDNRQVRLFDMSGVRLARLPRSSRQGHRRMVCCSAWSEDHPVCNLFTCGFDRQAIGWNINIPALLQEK
Chain of UniProt Q9HAD4 (Q9HAD4 whole entry, looked up): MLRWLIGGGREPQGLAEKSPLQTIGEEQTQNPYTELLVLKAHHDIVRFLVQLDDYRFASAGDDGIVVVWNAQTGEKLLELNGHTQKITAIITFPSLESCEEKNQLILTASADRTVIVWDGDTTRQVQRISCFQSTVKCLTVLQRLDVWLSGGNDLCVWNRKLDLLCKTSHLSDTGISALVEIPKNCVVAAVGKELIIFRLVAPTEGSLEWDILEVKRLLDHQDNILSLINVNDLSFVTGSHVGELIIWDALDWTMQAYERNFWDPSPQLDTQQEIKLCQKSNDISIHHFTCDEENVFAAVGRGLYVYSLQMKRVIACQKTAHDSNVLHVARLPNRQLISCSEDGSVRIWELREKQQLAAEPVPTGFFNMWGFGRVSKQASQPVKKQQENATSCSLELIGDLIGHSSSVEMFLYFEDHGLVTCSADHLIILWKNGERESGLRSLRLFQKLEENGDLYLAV
Chain of UniProt Q99816 (Q99816 whole entry, looked up): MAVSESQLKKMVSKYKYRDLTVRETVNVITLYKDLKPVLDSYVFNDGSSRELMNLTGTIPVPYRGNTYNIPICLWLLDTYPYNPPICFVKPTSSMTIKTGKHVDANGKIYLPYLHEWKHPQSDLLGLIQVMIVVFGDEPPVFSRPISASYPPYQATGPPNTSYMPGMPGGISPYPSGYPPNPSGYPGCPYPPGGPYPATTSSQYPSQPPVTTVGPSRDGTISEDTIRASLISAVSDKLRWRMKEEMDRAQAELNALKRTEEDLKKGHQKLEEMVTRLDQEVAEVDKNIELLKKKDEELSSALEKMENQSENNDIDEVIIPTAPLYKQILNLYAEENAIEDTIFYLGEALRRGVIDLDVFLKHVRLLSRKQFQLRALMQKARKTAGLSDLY
Chain of UniProt Q9HAV4 (Q9HAV4 whole entry, looked up): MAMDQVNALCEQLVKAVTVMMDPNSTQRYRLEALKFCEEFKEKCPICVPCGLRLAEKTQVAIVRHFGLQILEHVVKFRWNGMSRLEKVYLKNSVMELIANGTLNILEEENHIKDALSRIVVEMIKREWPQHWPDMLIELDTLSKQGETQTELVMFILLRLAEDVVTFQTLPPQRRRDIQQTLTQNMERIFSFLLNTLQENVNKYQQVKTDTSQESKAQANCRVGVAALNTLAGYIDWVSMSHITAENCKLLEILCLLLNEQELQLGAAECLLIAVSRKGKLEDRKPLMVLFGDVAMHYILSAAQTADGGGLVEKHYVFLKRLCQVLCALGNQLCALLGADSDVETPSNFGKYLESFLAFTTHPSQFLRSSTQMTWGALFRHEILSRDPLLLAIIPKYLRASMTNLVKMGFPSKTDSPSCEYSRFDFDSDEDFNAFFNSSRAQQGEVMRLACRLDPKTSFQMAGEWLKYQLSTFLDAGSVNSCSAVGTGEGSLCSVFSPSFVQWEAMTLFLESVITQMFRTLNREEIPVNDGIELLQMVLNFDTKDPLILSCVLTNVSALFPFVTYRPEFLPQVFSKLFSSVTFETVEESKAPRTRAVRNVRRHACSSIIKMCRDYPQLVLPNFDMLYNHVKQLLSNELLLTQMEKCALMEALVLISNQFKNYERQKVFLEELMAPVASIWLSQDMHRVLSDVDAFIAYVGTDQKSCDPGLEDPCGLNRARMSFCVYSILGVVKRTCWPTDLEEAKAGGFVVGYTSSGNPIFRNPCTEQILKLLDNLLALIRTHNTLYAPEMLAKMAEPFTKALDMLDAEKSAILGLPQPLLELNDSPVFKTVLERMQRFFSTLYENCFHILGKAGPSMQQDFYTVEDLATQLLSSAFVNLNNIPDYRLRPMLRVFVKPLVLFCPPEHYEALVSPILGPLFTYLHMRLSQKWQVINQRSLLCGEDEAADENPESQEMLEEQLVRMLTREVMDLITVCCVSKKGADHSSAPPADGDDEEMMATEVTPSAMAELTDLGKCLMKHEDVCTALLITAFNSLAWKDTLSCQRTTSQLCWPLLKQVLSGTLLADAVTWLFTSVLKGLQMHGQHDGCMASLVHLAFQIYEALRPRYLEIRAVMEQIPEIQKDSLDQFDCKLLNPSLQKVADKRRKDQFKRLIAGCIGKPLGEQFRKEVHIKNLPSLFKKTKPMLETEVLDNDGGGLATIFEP
Chain of UniProt P26368 (P26368 whole entry, looked up): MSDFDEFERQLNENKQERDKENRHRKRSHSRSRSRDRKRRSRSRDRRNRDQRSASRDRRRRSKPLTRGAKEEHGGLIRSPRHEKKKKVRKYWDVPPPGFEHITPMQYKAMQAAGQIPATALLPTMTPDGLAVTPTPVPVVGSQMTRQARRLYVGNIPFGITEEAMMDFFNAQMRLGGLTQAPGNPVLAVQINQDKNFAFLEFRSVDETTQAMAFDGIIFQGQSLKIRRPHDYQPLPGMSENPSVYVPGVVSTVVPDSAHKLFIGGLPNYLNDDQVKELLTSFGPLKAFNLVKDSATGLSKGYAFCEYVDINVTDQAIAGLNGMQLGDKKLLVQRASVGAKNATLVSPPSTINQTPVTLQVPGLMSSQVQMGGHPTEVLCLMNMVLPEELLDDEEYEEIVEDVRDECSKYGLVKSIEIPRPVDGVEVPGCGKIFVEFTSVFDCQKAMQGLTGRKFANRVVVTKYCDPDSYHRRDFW
Chain of UniProt Q9NQH7 (Q9NQH7 whole entry, looked up): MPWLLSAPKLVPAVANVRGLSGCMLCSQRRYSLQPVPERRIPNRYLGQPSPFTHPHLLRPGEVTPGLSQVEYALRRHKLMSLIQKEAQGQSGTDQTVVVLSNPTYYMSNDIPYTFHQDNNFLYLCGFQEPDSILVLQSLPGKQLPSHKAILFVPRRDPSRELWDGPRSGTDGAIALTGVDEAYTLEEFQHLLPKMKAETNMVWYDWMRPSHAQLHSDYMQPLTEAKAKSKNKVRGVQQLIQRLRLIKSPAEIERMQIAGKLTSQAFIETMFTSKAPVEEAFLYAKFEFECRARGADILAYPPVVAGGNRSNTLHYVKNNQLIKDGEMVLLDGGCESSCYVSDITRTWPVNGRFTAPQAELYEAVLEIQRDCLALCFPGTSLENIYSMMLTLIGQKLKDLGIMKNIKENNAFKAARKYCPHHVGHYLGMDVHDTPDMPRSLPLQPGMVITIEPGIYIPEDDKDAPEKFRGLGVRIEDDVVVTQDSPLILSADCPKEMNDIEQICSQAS
Chain of UniProt Q8WVY7 (Q8WVY7 whole entry, looked up): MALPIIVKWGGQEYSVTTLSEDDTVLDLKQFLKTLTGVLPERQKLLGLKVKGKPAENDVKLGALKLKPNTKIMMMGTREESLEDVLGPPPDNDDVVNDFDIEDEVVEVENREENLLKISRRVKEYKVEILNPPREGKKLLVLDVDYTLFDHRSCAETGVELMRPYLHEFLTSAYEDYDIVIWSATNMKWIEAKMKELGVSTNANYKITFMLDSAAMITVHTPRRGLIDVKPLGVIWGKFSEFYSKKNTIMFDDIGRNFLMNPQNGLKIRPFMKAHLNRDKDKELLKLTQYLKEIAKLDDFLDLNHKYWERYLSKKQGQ

Compound in this assay: NC(=O)Nc1cc(-c2cccc(F)c2)sc1C(=O)N[C@H]1CCCNC1
Description: log2 fold change, soluble protein after heating vs DMSO (PISA); higher = thermal stabilisation; K562 cells, 10 uM, 30 min; active = over 0.2 and 3.5 SD of the protein, either way, in both replicates (recomputed). An outline of the steps: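 Values are thermal stability changes relative to control samples and are taken from duplicates. They are stated as log2 fold changes. Before quantification by TMTpro 16plex LC-MS/MS with equalised channel sums, K562 cells at 2×10^6 cells/mL were treated with 10 μM compound for 30 min, heated in aliquots for 3 min across 48°C-58°C, pooled, extracted in PBS with 0.5% NP-40 at 4°C, and centrifuged at 21,000xg for 90 min to give the soluble supernatant.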
As to VPS11 (UniProt Q9H270), the log2 fold change is -0.012.

As to TNFRSF8 (UniProt P28908), the log2 fold change is -0.12.

As for UGGT1 (UniProt Q9NYU2), the log2 fold change was 0.028. For the target WDR37 isoform 2 (UniProt Q9Y2I8), the log2 fold change was -0.041. For WDR41 (UniProt Q9HAD4) the value was 0. For UBLCP1 (UniProt Q8WVY7) the value was -0.084; for VRK2 (UniProt Q86Y07), 0.023. For WNK1 isoform 7 (UniProt Q9H4A3), the log2 fold change was 0.002. The figure for UPF3B (UniProt Q9BZI7) is 0.092; for TTC38 (UniProt Q5R3I4) it is 0.038; for WRB (UniProt O00258) it is 0.003. The figure for VPS50 (UniProt Q96JG6) is 0.003; for VDAC1 (UniProt P21796) it is 0.025. As for USP14 (UniProt P54578), the log2 fold change is -0.008.

Consider XPO5 (UniProt Q9HAV4), for which the log2 fold change was -0.025. The figure for TMEM223 (UniProt A0PJW6) is -0.087. TMEM161B (UniProt Q8NDZ6): the log2 fold change was -0.056. The figure for TUBAL3 (UniProt A6NHL2) is 0; for TMEM263 (UniProt Q8WUH6) it is -0.044. With VTA1 (UniProt Q9NP79), the log2 fold change was -0.029. The figure for XPNPEP3 (UniProt Q9NQH7) is 0.034; for TNPO1 (UniProt Q92973) it is 0.003; for WDR11 (UniProt Q9BZH6) it is 0.039. Regarding TMEM120A (UniProt Q9BXJ8), the log2 fold change was 0.229. For USP48 isoform 8 (UniProt Q86UV5), the log2 fold change is -0.077.

As for TNFRSF10A (UniProt O00220), the log2 fold change was -0.097.

Consider TSG101 (UniProt Q99816), for which the log2 fold change is -0.02. Consider UHRF1BP1L (UniProt A0JNW5), for which the log2 fold change was -0.004.

Regarding TTC4 (UniProt O95801), the log2 fold change was -0.071.

On to UBA1 (UniProt P22314), for which the log2 fold change was -0.044.

In the case of TTI1 (UniProt O43156), the log2 fold change is -0.079. In the case of USP15 (UniProt Q9Y4E8), the log2 fold change is -0.017.

For U2AF2 (UniProt P26368), the log2 fold change was -0.125.

Regarding XPO1 (UniProt O14980), the log2 fold change was 0.034.

Consider TNNC2 (UniProt P02585), for which the log2 fold change was -0.003. In the case of UBA6, the log2 fold change was -0.048.
